S2 tox: Viability Counterscreen for Primary qHTS for Inhibitors of ATXN expression; S2 cells (HEK-293 line with an ATXN2-luciferase reporter) viability, CellTiter-Fluor protease fluorescence, 24 h; Potency, µM (titrated, usually from 56.7 µM), actives largely listed as cytotoxic; hit rate 0.49% among 400,000; AID 651635, 2014; further: nearly all actives have a fitted effect of over 40% in size
ATXN2 expr inh: Primary qHTS for Inhibitors of ATXN expression. HEK-293 ATXN2-luciferase reporter, luminescence, 24 h. Potency, µM (series often up to 57 µM), without a hit: top-dose activity change, negative = inhibition, usual class: inhibitors. hit rate 0.72% among 360,000; further: on the % scale 0 is the no-effect control and ±100 the full control effect; nearly all actives have a fitted effect of over 55% in size
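qHTS (up to 57 uM final) was run with 24 h compound exposure of reporter cells at 37 °C. Each well was multiplexed: SteadyGlo luminescence measured ATXN2-luciferase expression after a fluorogenic Gly-Phe-AFC viability readout (25 uM final).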
HepG2 viability: qHTS for Inhibitors of TGF-b: Cytotox Counterscreen. HepG2 CAGA-GFP viability, ATP luminescence, 18 h. Potency, µM (series often up to 46.1 µM), for inactives: at the highest dose activity change, negative = cytotoxicity, hits mostly cytotoxic. hit rate 0.76% among 410,000. AID 588856, 2011
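HepG2 CAGA-GFP cells (1000/well, DMEM with 1% FBS) received compound, then TGF-beta at 500 pg/mL final, and were incubated 18 hours at 37 degrees C. Viability was read by CellTiter-Glo luminescence. Media-only wells were set as complete cell-killing and DMSO as no toxicity.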
TDP1 cell noCPT: qHTS for Inhibitors of human tyrosyl-DNA phosphodiesterase 1 (TDP1): qHTS in cells in absence of CPT. DT40 Tdp1-/- hTDP1 cells, no CPT, ATP luminescence, 48 h. Potency, µM (series often up to 46.2 µM), for inactives: top-dose activity change, negative = growth inhibition, usual class: inhibitors. hit rate 15% among 420,000. AID 686978, 2013; further: on the % scale 0 is the no-effect control and ±100 the full control effect; nearly all actives have a fitted effect of over 55% in size
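Cells were dispensed at 400 per well, compounds added by pin tool, plates incubated ≥48 hr at 37 °C, then CellTiter-Glo added for 30 min at room temperature before luminescence reading. Line: DT40 Tdp1-/- complemented with hTDP1; camptothecin omitted.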
TGFb inhibitor: qHTS for Inhibitors of TGF-b; HepG2 CAGA-GFP TGF-b/SMAD3 reporter, GFP fluorescence, 18 h; TGF-beta stimulated, 500 pg/mL final; AID 588855, 2011; Potency, µM (highest dose often 46.1 µM), for the others: top-dose activity, negative = inhibition, usual class: inhibitors; hit rate 1.2% among 410,000; further: on the % scale 0 is the no-effect control and ±100 the full control effect; nearly all actives have a fitted effect of over 65% in size
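Inhibition of TGF-beta-driven CAGA-GFP reporter expression in HEPG2 cells is measured by cellular GFP fluorescence after 18 h stimulation with 500 pg/mL recombinant TGF-beta in 1% FBS medium at 37 degrees C.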
DT40 TDP1 CPT: qHTS for Inhibitors of human tyrosyl-DNA phosphodiesterase 1 (TDP1): qHTS in cells in presence of CPT; chicken DT40 Tdp1-/-;hTDP1 cells + 20 nM CPT, ATP luminescence, 48 h; Potency, µM (highest dose often 46.2 µM), for inactives: top-dose activity change, negative = growth inhibition, hits mostly inhibitors; hit rate 12% among 420,000; AID 686979, 2013; further: on the % scale 0 is the no-effect control and ±100 the full control effect; nearly all actives have a fitted effect of over 55% in size
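Chicken DT40 Tdp1-/- cells complemented with human TDP1, 400 cells/well, exposed to compounds plus 20 nM camptothecin for at least 48 h at 37 C; viability read as ATP content by CellTiter-Glo luminescence.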
The depositor's hits bear a star; ! = not active in a repeat. An excerpt weighted towards active compounds, which were near 17% of everything screened. The call rests on the fitted dose curve; in most records, active means well fitted curve in the direction sought with a large enough effect; inconclusive means small, poorly fitted or top-dose-only effect, or another doubt; inactive means no such curve, though single readings can be large; an effect the other way counts as inactive or inconclusive. Potency means the concentration at half of the fitted maximal effect.

Results for CCCOCc1ccc(O)c2ncccc12 ?
S2 tox: inactive; ATXN2 expr inh: inconclusive; HepG2 viability: -9.4%; TDP1 cell noCPT: 0.581µM*; TGFb inhibitor: inconclusive; DT40 TDP1 CPT: 0.82µM*

Results for COc1cccc(CNC(=O)C(C)n2ncn3cccc3c2=O)c1OC (stereo not given) ?
S2 tox: inactive; ATXN2 expr inh: -2.6%; HepG2 viability: -1.2%; TDP1 cell noCPT: -10.1%; TGFb inhibitor: 27.0%; DT40 TDP1 CPT: -3.4%

How did Cc1ccc(C(=O)CC2(O)C(=O)N(Cc3ccc4c(c3)OCO4)c3ccccc32)cc1 (stereo not given) do in these assays?
S2 tox: inactive; ATXN2 expr inh: -4.9%; HepG2 viability: 0.5%; TDP1 cell noCPT: inconclusive; TGFb inhibitor: 13.9%; DT40 TDP1 CPT: inconclusive

Results for CCOC(=O)c1ccc2nc(C)c3c(c2c1)OC(C)C3 (stereo not given) ?
S2 tox: inactive; ATXN2 expr inh: -11.4%; HepG2 viability: 7.9%; TDP1 cell noCPT: -13.2%; TGFb inhibitor: 12.5%; DT40 TDP1 CPT: -7.5%

What do the screens show for `CC(=O)N1CCCc2cc(S(=O)(=O)N3CCCC(C(=O)NCc4ccccc4Cl)C3)ccc21` (stereo not given)?
S2 tox: inactive; ATXN2 expr inh: -7.7%; HepG2 viability: -1.1%; TDP1 cell noCPT: 25.9µM*; TGFb inhibitor: -3.0%; DT40 TDP1 CPT: 20.6µM*

Results for O=C(Nc1ccc(-c2cn3ccsc3n2)cc1)C1COc2ccccc2O1 (stereo not given) ?
S2 tox: inconclusive; ATXN2 expr inh: inconclusive; HepG2 viability: -22.8%; TDP1 cell noCPT: inconclusive; TGFb inhibitor: -3.7%; DT40 TDP1 CPT: 20.6µM*

Results for O=C(CSc1nccn1Cc1ccc(Cl)cc1)NC1CCCC1 ?
HepG2 viability: -25.6%; TDP1 cell noCPT: -1.9%; TGFb inhibitor: -23.9%; DT40 TDP1 CPT: -22.1%

What do the screens show for `COc1ccccc1/C=C/C(C)=O`?
S2 tox: inactive; ATXN2 expr inh: 15.2%; HepG2 viability: 1.4%; TDP1 cell noCPT: 3.7%; TGFb inhibitor: 8.5%; DT40 TDP1 CPT: 5.3%

What do the screens show for `COc1ccc(N2CCN(C(=O)C3CCN(S(=O)(=O)c4ccccc4)CC3)CC2)cc1`?
S2 tox: inactive; ATXN2 expr inh: -12.9%; HepG2 viability: -13.4%; TDP1 cell noCPT: inconclusive; TGFb inhibitor: 1.4%; DT40 TDP1 CPT: -25.3%

What do the screens show for `CC(C)N1C(=O)/C(=C/c2nc3ccccc3c(=O)n2-c2ccccc2)c2ccccc21`?
S2 tox: inconclusive; ATXN2 expr inh: inconclusive; HepG2 viability: -10.9%; TDP1 cell noCPT: 23.1µM*; TGFb inhibitor: inconclusive; DT40 TDP1 CPT: 20.6µM*

How did CCN(CC)CCCNC(=O)Cn1nc(C)n2c(cc3sccc32)c1=O do in these assays?
HepG2 viability: -8.4%; TDP1 cell noCPT: -9.7%; TGFb inhibitor: -25.7%; DT40 TDP1 CPT: 1.9%

Results for CCOc1ccc(OCCn2c(=S)[nH]c3ccccc32)cc1 ?
S2 tox: inactive; HepG2 viability: -10.3%; TDP1 cell noCPT: -26.3%; TGFb inhibitor: -7.0%; DT40 TDP1 CPT: -7.1%

How did Cc1ccc(SCc2cc(=O)[nH]c(SCC(=O)Nc3cc(Cl)ccc3Cl)n2)cc1 do in these assays?
S2 tox: inactive; ATXN2 expr inh: -13.9%; HepG2 viability: -9.2%; TDP1 cell noCPT: -11.6%; TGFb inhibitor: 20.5%; DT40 TDP1 CPT: 3.3%

Screening data: PubChem BioAssay, National Center for Advancing Translational Sciences (NCATS)
